SMILES strings stand for the structures. About 83,000 compounds went through this panel and 20% of them were active in at least one assay; those are over-represented in the sample as a whole.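 For each line, cells grew in 96-well plates with the test compound present at a single concentration for 48 hours.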 A number with no mark means an inactive call. Active and inactive are the calls of the source.

The assay relates to A549/ATCC NSCLC. The assay can be described thus: NCI-60 one-dose screen, 48 h (100 = growth as untreated, 0 = no growth, -100 = all killed). The conditions noted are these: 10 µM unless noted. On the procedure: Growth inhibition of the A549/ATCC human Non-Small Cell Lung tumor cell line is measured as a screen for anti-cancer activity. Cells are grown in 96 well plates and exposed to the test compound for 48 hours. Compounds are tested at a single concentration, which is 10^-5 M for most compounds. The reported endpoint is percent growth (GI% or GIPRCNT), where numbers from 0 - 100% represent growth inhibition, and numbers from -100% - 0 represent cell death. For example, a value of 40 represents 60% growth inhibition. A value of 0 means no net growth occurred over the course of the experiment. A value of -40 indicates 40% of cells at the beginning of the experiment died by the end of the experiment. A value of -100 means all cells are dead at the end of the experiment.
NCI-60 Human Tumor Cell Lines Screen was performed using the standard one-dose NCI protocol, which is described in more detail at https://dtp.cancer.gov/discovery_development/nci-60/default.htm.
Compounds with GIPRCNT values below 10 were considered active. Activity score was based on GIPRCNT using the following formula: […]
Score is 0 for GIPRCNT values of 100 or above, 50 for GIPRCNT values of 0, and 100 for GIPRCNT values of -100.
For the compound `CCOc1ccc(-n2nc(C(=O)NCc3ccccc3OC)nc2-c2cc(OC)c(OC)c(OC)c2)cc1`, the growth is 34.5%.

Turning to `O=C(Cc1ccccc1)Nc1cccc(N=Cc2ccccc2O)c1`, the growth was 99.3%. In the case of `O=C(N/N=C/c1cc(Cl)ccc1O)c1ccccc1Nc1ccnc(C(F)(F)F)c1`, the growth is 54.4%. For the compound `N#C/C(=C\c1ccc([N+](=O)[O-])cc1)n1nnc2cc(F)c(F)cc21`, the growth is 64.5%.

Take `COc1ccc2c(c1)/C(=N/c1n[nH]c(=S)s1)C(=O)N2`: the growth was 83.7%. Regarding `C=C1C(=O)O[C@H]2[C@H]1CC/C(COC(=O)CSCSCC(=O)OC/C1=C/CC[C@@]3(C)O[C@H]3[C@H]3OC(=O)C(=C)[C@@H]3CC1)=C\CC[C@@]1(C)O[C@@H]21`, the growth was 72.1%. With `O=C(Nc1ccccc1O)c1ccc(CNC(=O)c2ccsc2Nc2ccnc(C(F)(F)F)c2)cc1`, the growth is 27.6%. As to `NC(=O)c1c(NC(=O)c2cccc(C(F)(F)F)c2)sc2c1CCC(=O)C2`, the growth was 17%.

`CC(C)=CCNc1ncnc2c1ncn2C1OC(CO)C(O)C1O` (stereo not given): the growth was -8.25% [1 mM] (active). For `O=C(NNc1cnccn1)c1nc2cc(F)ccc2n2cccc12`, the growth is 11.1%. Take `COc1ccc(C(=S)N2CCN(c3ccc(Cl)cc3)CC2)cc1`: the growth was 84%. Turning to `CC1(C)[C@@H](O[C@@H]2OC[C@@H](O[C@@H]3O[C@H](CO)[C@@H](O)[C@H](O)[C@H]3O[C@@H]3OC[C@@H](O)[C@H](O)[C@H]3O)[C@H](O)[C@H]2O[C@@H]2O[C@H](CO)[C@@H](O)[C@H](O)[C@H]2O)CC[C@]2(C)[C@H]3CC[C@]45OC[C@@]6(CC[C@](C)(C=O)C[C@H]64)[C@H](O)C[C@@]5(C)[C@]3(C)CC[C@@H]12`, the growth is -73.6% (active). For the compound `C=C(CNCCc1ccc(O)cc1)[C@@H]1CC[C@]2(CO)CC[C@]3(C)[C@H](CC[C@@H]4[C@@]5(C)CCC(=O)C(C)(C)[C@@H]5CC[C@]43C)[C@@H]12`, the growth is 26.7%.

For the compound `CS(=O)(=O)Nc1cc(-c2ccc3ncc(C#N)c(Nc4ccc(F)c(Cl)c4)c3c2)cnc1Cl`, the growth was 5.08% (active).

`COc1ccc(-c2nc3c(N)c(CO)cnc3s2)cc1`: the growth is 91.7%.

On to `C[C@]1(O)CC(=O)[C@]2(O)C3=C(C=C[C@]2(O)C1)C(=O)c1c(O)cccc1C3=O`, for which the growth was 103%. The result for `CC1(C)N=C(N)N=C(N)N1c1cccc(CCc2ccccc2)c1` reads 24.8%. Turning to `O=[N+]([O-])c1ccc(-c2cn3nc(-c4c[nH]c5ccccc45)sc3n2)cc1`, the growth is 86.9%. As to `C=C(C)[C@@H]1CC[C@]2(C(N)=O)CC[C@]3(C)[C@H](CC[C@@H]4[C@@]5(C)CC[C@H](OCCC#N)C(C)(C)[C@@H]5CC[C@]43C)[C@@H]12`, the growth was 74.6%. For `CCCCNC(=O)Oc1ccc(/C(=C(/C)Cc2ccc(OC)cc2)c2ccc(OCCN3CCCCCC3)cc2)cc1`, the growth was 68%. As for `O=C1Nc2ccccc2C1(c1c[nH]c2ccccc12)c1c[nH]c2ccccc12`, the growth was 58.7%.

`COc1ccc(C(=O)/C=C/c2ccc(Cl)cc2)cc1S(=O)(=O)Nc1c(N)nc(SC)[nH]c1=O`: the growth was 31.4%.

Consider `COc1ccccc1C(=O)Nc1cccc(NC(=O)c2ccoc2C)c1`, for which the growth was 28.2%. For the compound `COc1cc(NC(=O)c2cncnc2Nc2ccc3c(ccn3Cc3ccccn3)c2)cc(OC)c1`, the growth was 53.9%. For `CCOC(=O)c1c(C)nc2c(c1N)CC(=O)N2Cc1ccc(OC)cc1` the value was 25.8%; for `N#C/C(=C\C=C\c1ccc(-c2cc(Cl)ccc2Cl)o1)c1nc2ccccc2s1`, 99.4%. For `S=c1nc2oc(-c3ccccc3)c(-c3ccccc3)c2c(/N=C\c2ccco2)[nH]1` the value was 95.3%. For `N#Cc1cccc(C2C3=C(COC3=O)N(CCO)c3cc4c(cc32)OCO4)c1` (stereo not given), the growth was 39.5%.

As to `O=C(/C=C(O)/C=C/c1cccc2[nH]ccc12)/C=C/c1cccc2[nH]ccc12`, the growth is 87.5%. Turning to `COc1cccc(-c2cc(-c3cccc(Cl)c3)c(C#N)c(=O)[nH]2)c1`, the growth was 70.9%. For `NC(N)=NS(=O)(=O)c1ccc(NC2=C(I)C(=O)c3ncccc3C2=O)cc1`, the growth is 106%. Turning to `COc1cc(Cl)c(C)cc1NC(=O)c1cc2ccccc2cc1O`, the growth is 10%. As to `O=C1/C=C/[C@@H](O)[C@@H]2C[C@@H](O)C[C@H]2/C=C/CCC[C@@H](O)CCO1`, the growth is 89.3%. For the compound `COc1cc(/C=N/Nc2ccc(Br)cc2)cc(OC)c1OC`, the growth is 54.9%. For `COc1cc(/C=C/C(=O)c2ccc(-n3cc(CN4CCN(c5cc6c(cc5F)c(=O)c(C(=O)O)cn6C5CC5)CC4)nn3)cc2)ccc1O` the value was 71.6%; for `O=c1c2c3c(sc2n2c(-c4cc(-c5ccccc5)no4)nnc2n1Cc1ccccc1)CCCC3`, 49.9%. On to `Cc1ccc(-c2nc(-c3cn(C)c4ncccc34)cs2)cc1`, for which the growth was 7.36% [100 µM] (active). For `O=C1/C(=C\c2ccccn2)c2ccccc2N1c1c(Cl)cccc1Cl` the value was 50.3%. As for `O=c1ccc(=O)n(-c2nc(-c3ccc([N+](=O)[O-])cc3)cs2)[nH]1`, the growth is 88.9%. In the case of `O=C(Oc1ccc(CCl)cc1)c1ccccc1`, the growth is -68.7% (active).
